Screen size: about 4,800 compounds; about 410 (8.5%) showed an effect of 50% or more. The list comes from a sample in which strong results are over-represented; it also holds similar structures and randomly drawn compounds.

The subject of the assay is Plasmodium falciparum. As to the kind of experiment: Confirmatory screen in NF54 pLDH assay, in single point, at 2uM, 72h. In kind it is functional, Erythrocyte. The settings on record: timepoint 72 hour.
Regarding `O=C(Nc1ccccc1-n1ccnc1)c1cnccn1`, the “% Inhibition” value stood at -7%.
In the case of `Cc1cc2c(OC[C@@H](O)CN3CCOCC3)cccc2[nH]1` it was -7%; in that of `Cc1ccc(C)c(-c2nc(Cn3c(=O)c4c(C)cc(C)nc4n(C)c3=O)c(C)o2)c1`, 3%; in that of `c1ccc(C2=NN(c3ccc(-c4cc(-c5ccccc5)[n+](-c5ccccc5)c(-c5ccccc5)c4)cc3)[C@H](c3ccccc3)C2)cc1`, 97%.
Regarding `O=S(=O)(c1ccco1)N1CC[C@H](Oc2ccccc2)C1`, the “% Inhibition” value was 10%.
In the case of `Cc1ccnc(-c2noc(Cn3c(=O)c(C)cn(C)c3=O)n2)c1` it was 4%; in that of `CCOc1ccc(-c2cc(NC(=O)c3cc(-c4cccnc4)nc4ccccc34)on2)cc1OCC`, 98%; in that of `Cc1ccc([C@@H]2C=C(C(=O)O)Nc3c(C(N)=O)nnn32)cc1`, -12%.
As to `CCCN1CCC(NCc2ccc(-c3cccc(Cl)c3Cl)o2)CC1`, the “% Inhibition” value was 98%.
To `Cc1ccc(-c2ccc(CN(CC(=O)NCC(=O)O)C(C)C)s2)cc1` belongs 13%; to `CC(C)CC[C@@H](CCNCCN(C)C)c1ccc(Cl)cc1`, 103%; to `CC1COCCC1NCc1ncn(Cc2cccc(F)c2)n1` (stereo not given), -4%.
To `Cc1cc(C(=O)NCc2nc3ccccc3s2)c(C)o1` belongs 7%.
In the case of `Cc1ccccc1C(=O)NCc1nn(C2CCCC2)c2c1COCC2` it was 6%.
Consider `CC(C)(C)c1ccc(C(=O)N[C@H]2CCCC[C@@H]2NC(=O)c2ccc(C(C)(C)C)cc2)cc1`, for which the “% Inhibition” value is 2%.
As for `Cc1ccc(S(=O)(=O)Nc2cccc(-c3csc(C)n3)c2)cc1`, the “% Inhibition” value was determined as 10%.
To `CCc1ccc(-c2cc3n(n2)C[C@@](C)(C(=O)NC2CCCCC2)N(c2cc(C)cc(C)c2)C3=O)cc1` belongs 58%.
In the case of `CCCCCc1c(C)nc2[nH]n(-c3ccccc3)c(=O)c2c1O` it was -22%; in that of `c1ccc(-c2nnc3nc(N4CCOCC4)nc(N4CCOCC4)n23)cc1`, 6%; in that of `O=C1c2ccccc2N[C@]2(C(=O)Nc3ccccc32)N1c1ccc2c(c1)OCO2`, -25%.
To `Cc1nn(C)c(C)c1-c1cc(C(=O)Nc2cc(F)ccc2F)c2c(C)nn(C)c2n1` belongs 2%.
For the compound `COc1ccc2oc(-c3ccc(CNC(=O)c4cccnc4)cc3)nc2c1`, the “% Inhibition” value worked out at 6%.
As to `Cc1ccc(OCc2cccc(C(=O)N3CCC[C@@H]3CN3CCCCC3)c2)cn1`, the “% Inhibition” value is given as 9%.
To `O=C1[C@H](c2cccnc2)N(CCCc2ccccc2)C(=O)CN1c1ccccc1` belongs -15%.
To `CC(=O)Nc1ncc(Br)cc1C` belongs 3%; to `COc1ccc(NC(=O)CCC(=O)NCc2ccco2)cc1`, 15%; to `O=C(Nc1ccccc1)C1=NN(CC(=O)N2CCCCC2)C(=O)CC1`, -1%.
In the case of `O=C1CCC[C@H](O)N1Cc1ccc(F)cc1` it was 8%; in that of `C[C@H](c1ccccc1)N1C(=O)[C@@H]2CN(C(=O)CC(C)(C)C)CCN2C1=O`, -13%.
Turning to `COc1ccnc(CN2CC[C@](C)(O)[C@H](O)C2)c1`, the “% Inhibition” value worked out at 6%.
To `C[C@@]1(C(=O)NCc2ccccc2)Cn2nc(-c3ccccc3)cc2C(=O)N1c1ccc2c(c1)OCCO2` belongs 36%; to `CCN(CC)C(=O)c1cnc2snc(C)c2c1N1CCC(C(=O)Nc2c(C)cc(C)cc2C)CC1`, 34%; to `Cc1ccc(C(N)C(C)S(C)(=O)=O)cc1` (stereo not given), -18%.
To `Cc1ccc(NC(=N)NC2=N[C@@H](CC(=O)Nc3cccc(C(F)(F)F)c3)C(=O)N2)cc1` belongs -10%; to `COc1ccccc1CC(=O)NC[C@H](C)O`, 14%; to `Cc1cc(OCc2ccc(C(=O)Nc3ncn(Cc4c(F)cccc4Cl)n3)o2)ccc1Cl`, 0%.
Regarding `Cc1[nH]c2ncnc(NC(=O)c3cccc(-n4ccnn4)c3)c2c1C`, the “% Inhibition” value is given as 12%.
In the case of `COC1(CNC(=O)C[C@H](O)c2ccccc2)CCC1` it was -2%; in that of `OC[C@H]1CCc2nnc(C(F)F)n2C1`, 11%.
In the case of `N#Cc1nc2c(C#N)c(N)n(CCc3ccccc3)c2nc1C#N` it was 92%; in that of `Oc1cccc(CN2CCC3(CC2)C[C@H](c2ccccc2)CN(C2CC2)C3)c1`, 29%.
To `COc1cccc(-n2c(C)cc(C(=O)N3CCNC(=O)CC3)c2C)c1` belongs -5%; to `CCn1cc(C(=O)N(C2CCCCC2)C2CCCCC2)c(C)n1`, -13%; to `Cc1nn(Cc2ccccc2)c(=O)n1-c1ccc(OCc2ccccc2)cc1`, -14%.
As to `NC(=O)CCc1ccc(S(=O)(=O)Cl)cc1`, the “% Inhibition” value is 13%.
In the case of `Cc1ccc(F)cc1S(=O)(=O)N1CC[C@]2(CCN(c3cccnc3)C2)C1` it was -20%.
To `O=C(O)C1c2ccccc2C(=O)N(C2CCCCC2)C1c1ccc(Cl)cc1` (stereo not given) belongs -3%; to `Cc1nc(Cn2nnc(NC(=O)c3cccc(F)c3)c2C)no1`, 8%; to `Cc1cnccc1NCCNCc1cccc(O)c1Cl`, 101%.
In the case of `Cc1c(C)n(CC(O)CNC(C)c2ccccc2)c2c(Cl)cccc12` (stereo not given) it was 73%; in that of `O=S(=O)(c1ccc(F)c(Cl)c1)N1CC[C@H](Oc2ccncc2Cl)C1`, 89%.
As to `COc1ccc(NC(=O)c2cc(C3CC3)nc3onc(C4CC4)c23)cc1Cl`, the “% Inhibition” value is -4%.
To `COc1cccc(NC(=O)N2CCN(c3nc4ccccc4n(Cc4ccccc4)c3=O)CC2)c1` belongs 0%; to `CC(=O)C1(C(C)=O)[C@H](c2ccc(F)cc2)C1(C#N)C#N`, -24%.
In the case of `CC(C)N(CCS(C)(=O)=O)C(=O)NCc1ccco1`, the “% Inhibition” value is 10%.
To `Fc1cc(Cl)cnc1N1CCC2(CCOCC2)C1` belongs 12%.
Consider `O=c1[nH]c2cc(Cl)c(S(=O)(=O)Cl)cc2[nH]1`, for which the “% Inhibition” value came out at 6%.
In the case of `C[C@H](NC(=O)CC1(C)CCCCC1)c1cnn(C)c1` it was -5%; in that of `O=C(CCc1nc2ccccc2c(=O)[nH]1)Nc1ccc(-n2cnnn2)cc1`, 6%.
To `O=C(CN1CCOCC1)Nc1ccc(N2CCOCC2)c(F)c1` belongs -8%; to `Cc1cc(-c2ccccc2)cc(-c2ccccc2)c1-c1cc(-c2ccccc2)cc(-c2ccccc2)n1`, -3%.
In the case of `COC[C@H](NCCc1cc(F)cc2c1OCOC2)C1CC1` it was 82%; in that of `Cc1ccc(OCC(=O)Nc2cc(C)nn2-c2nc3c(cnn3-c3ccc(C)c(C)c3)c(=O)[nH]2)cc1`, 57%; in that of `NCc1cccc(C(=O)N2CCc3cc4ccc3[C@@H]2c2cccc(c2)OCCCNC(=O)c2cc(ccc2O)O4)c1`, 98%.
On to `O=C1C2C3C=CC(C3=C3CCCCC3)C2C(=O)N1c1cccc(Cl)c1` (stereo not given), for which the “% Inhibition” value turned out to be 15%.
In the case of `Cc1ccc(CN2CCS(=O)(=O)CC2)o1` it was -13%; in that of `Cc1ccc(S(=O)(=O)N2CCCC(=O)c3ccccc32)cc1`, 0%; in that of `COc1ccc2c(c1)OC13CCN(C)CC1C2C(C(=O)c1ccccc1OC)C(=O)N3` (stereo not given), 10%.
To `O=C(Nc1ccc2c(c1)CNCC2)C1CC1c1ccc(F)c(F)c1` (stereo not given) belongs 15%; to `O=C(NCCCn1ncc2c(Cl)cccc21)C1CCC1`, 8%.
In the case of `CCn1ncc(C(=O)n2nc(C)cc2C)c1C` it was 10%; in that of `C[C@H](NC(=O)c1cocn1)c1ccccc1NC(=O)c1cocn1`, -7%.
For the compound `COc1ccc(C(=O)c2c[nH]c(C(=O)NC[C@H]3CCCO3)c2)cc1`, the “% Inhibition” value was 3%.
To `Cc1ccc(NC(=O)COC(=O)c2nccc3ccccc23)cc1` belongs 11%; to `COc1ccnc(CN2CCC[C@H](c3nc(-c4ccccc4)c[nH]3)C2)c1OC`, 82%; to `COc1cccc(CNC(=O)Cn2c(=O)n(C)c(=O)c3c2c(-c2ccccc2)cn3C)c1OC`, -10%.
In the case of `CCN1C(=O)CCN(C(=O)c2ccnn2C)CC12CCOCC2` it was 3%; in that of `Cn1c(=O)c2c(ncn2CC(=O)N(Cc2ccccc2)C2CC2)n(C)c1=O`, 2%.
To `FC(F)Oc1ccc(-c2c[n+](-c3cccc(C(F)(F)F)c3)c3n2CCCCC3)cc1` belongs 42%; to `O=S(=O)(Cc1ccccc1)N1CCC2(CCCCC2)C1`, 6%; to `CC(C)Nc1nc2nonc2n2cnnc12`, 90%.
Consider `O=C1c2cc3ccccc3c(-c3ccccc3)c2C(=O)N1c1ccccc1`, for which the “% Inhibition” value is -16%.
In the case of `COc1ccc(NS(=O)(=O)c2ccc(NC(=O)CN(c3ccc(F)cc3)S(C)(=O)=O)cc2)cc1` it was 12%.
Turning to `Cc1cc(C(=O)Nc2cc(C)nn2C)nc(N(C)C)n1`, the “% Inhibition” value is 8%.
For the compound `CC(C)c1cc(CN(Cc2cc(C(C)C)c(O)c(C(C)C)c2)C2CCCCC2)cc(C(C)C)c1O`, the “% Inhibition” value is 98%.
In the case of `Nc1c(-c2ccccc2)nsc1C(=O)NCC1CC1` it was 9%; in that of `CCC(=O)N1CCN(c2cc(Nc3ccc(C)cc3)nc(C)n2)CC1`, -1%; in that of `CC(C)c1ccc(S(=O)(=O)Nc2ccc3nc(NC(=O)c4ccccc4)sc3c2)cc1`, 6%.
To `Cc1ccccc1S(=O)(=O)NCc1nnc(C(=O)Nc2ccc(F)cc2F)s1` belongs 11%; to `CCOc1ccc(-n2c(CN3CCN(C(=O)c4ccco4)CC3)nc3ccccc3c2=O)cc1`, 14%.
Turning to `Cc1c(Br)c(C)n(NC(=O)c2cnn(Cc3ccccc3)c2)c(=O)c1C#N`, the “% Inhibition” value is on record as -15%.
Take `CC1(C)CCC(Nc2ccc(C(N)=O)nn2)CC1`: the “% Inhibition” value is recorded as 92%.
As to `Cc1ccc(NC(=O)Cn2c(C)nc3c(-c4ccccn4)nsc3c2=O)c(C)c1`, the “% Inhibition” value is 12%.
Take `COc1cccc(-c2cc(C(=O)N3CCCN(C(=O)c4cc(-c5cccc(OC)c5)nc5ccccc45)CC3)c3ccccc3n2)c1`: the “% Inhibition” value was -26%.
As to `Cc1cnccc1NCCNC1CCN(c2ccc(Cl)cc2)CC1`, the “% Inhibition” value was determined as 96%.
`CCO[C@@]1(c2ccccc2)NC(=O)c2cc3c(cc21)OCCO3`: the “% Inhibition” value was -18%.
In the case of `COc1ccc(OCC(=O)Nc2ccc(N3CCn4c(nc5cc(Cl)ccc54)C3)cc2OC)cc1` it was -5%; in that of `Cc1ccccc1[C@H]1CCN(c2ccc(NC(=O)c3ccc(Cl)cc3)c(C(=O)O)c2)C1`, -17%; in that of `Cc1cc(NC(=O)c2ccccn2)n(-c2nc3ccccc3o2)n1`, 93%.
In the case of `Nc1ncc(C(=O)N2CCC3(CCCCCC3)C2)s1` it was 98%.
To `Cc1nn(CC2(O)CCCCC2)c(=O)c(C#N)c1C` belongs -10%; to `COc1cccc(CNCCCN2CCOCC2)c1OCc1ccc(F)cc1Cl`, 1%.
Consider `COCc1cc2nn(CC(=O)Nc3ccc(F)c(F)c3)c(=O)n2c(-c2ccccc2)n1`, for which the “% Inhibition” value is -15%.
In the case of `NS(=O)(=O)N1CCN(Cc2ccn(C3CCCC3)n2)CC1` it was 9%; in that of `COc1ccc(-c2cc(C(=O)N[C@H]3CCN(c4ccc(=O)[nH]n4)C3)c(C)n2C)cc1`, 58%.

For orientation: % Inhibition means the relative decrease from the control value, in per cent.

Source of the values: ChEMBL document CHEMBL4888484, “Replenishing the malaria drug discovery pipeline: Screening and hit evaluation of the MMV Hit Generation Library 1 (HGL1) against asexual blood stage Plasmodium falciparum ,using a nano luciferase reporter read-out” (2022).
